{"source": "PubChem BioAssay (NCATS)", "note": "“And” between values parts separate entries of the source, which are not always exact repeats. Equal entries are not always repeated. Records with an inconclusive call do not appear. Unmarked numbers belong to inactive results. The source made the active and inactive calls. The call rests on the fitted dose curve; in most records, active means well fitted inhibition curve with a large enough effect; inconclusive means small, poorly fitted or top-dose-only effect; inactive means flat fitted curve, though single readings scatter. On the % scale 0 is the no-effect control and ±100 the full control effect; potency means the concentration at half of the fitted maximal effect.", "data": [{"experiment": "Primary qHTS for inhibitors of nuclear receptor binding SET domain protein 2 (NSD2) in an isogenic RCH-ACV NSD2 p.E1099K mutant (9B) (AID 1645876); further: nearly all actives have a fitted effect of over 70% in size", "details": "RCH-ACV NSD2 E1099K (9B) viability, CellTiter-Glo, 72 h; series mostly up to 44.9 µM; activity change, negative = viability loss: at the top concentration", "values": [{"smiles": "COC(=O)CCC(=O)OC[C@]1(C)CCC[C@@]2(C)C3CC[C@]4(C)C=CC3(CCC12)C4", "note": "(stereo partly drawn)", "activity change, negative = viability loss": "-0.303% [at 17.3 µM]"}, {"smiles": "OC[C@H]1O[C@@H](O[C@H]2[C@H](OCCc3ccccc3)O[C@H](CO)[C@@H](O)[C@@H]2O)[C@H](O)[C@@H](O)[C@@H]1O", "activity change, negative = viability loss": "1.2% [at 17.3 µM]"}, {"smiles": "C#CC[C@H](c1nc2cc(Cl)ccc2c(=O)n1Nc1ccccc1)N(CCCN)C(=O)c1cccc(Cl)c1F", "Potency": "372 nM (active)"}, {"smiles": "CN[C@H](CC(C)C)C(=O)N[C@H]1C(=O)N[C@@H](CC(N)=O)C(=O)N[C@H]2C(=O)N[C@H]3C(=O)N[C@H](C(=O)N[C@H](C(=O)O)c4cc(O)cc(O)c4-c4cc3ccc4O)[C@H](O[C@H]3C[C@](C)(N)[C@@H](O)[C@H](C)O3)c3ccc(c(Cl)c3)Oc3cc2cc(c3O[C@@H]2O[C@H](CO)[C@@H](O)[C@H](O)[C@H]2O[C@H]2C[C@](C)(NCc3ccc(-c4ccc(Cl)cc4)cc3)[C@@H](O)[C@H](C)O2)Oc2ccc(cc2Cl)[C@H]1O", "outcome": "inactive [at 17.3 µM]"}, {"smiles": "CC1(C)CC[C@]2(C(=O)O[C@@H]3O[C@H](CO)[C@@H](O)[C@H](O)[C@H]3O)CC[C@]3(C)C(=CCC4[C@@]5(C)C[C@@H](O)[C@H](O)C(C)(C)C5[C@H](O)C[C@]43C)[C@@H]2[C@@H]1O", "note": "(stereo partly drawn)", "activity change, negative = viability loss": "3.42% [at 17.3 µM]"}, {"smiles": "CN(C)c1ccc2c(c1)OC(N)=C(C#N)C2c1cccc(C(F)(F)F)c1", "note": "(stereo not drawn)", "Potency": "817 nM (active)"}, {"smiles": "C[C@@H]1C[C@H]2O[C@@H]2/C=C\\C=C\\C(=O)Cc2c(Cl)c(O)cc(O)c2C(=O)O1", "Potency": "488 nM (active) and 640 nM (active)"}, {"smiles": "C[C@@H]1O[C@@H](O[C@H]2[C@H](O[C@H]3CC[C@@]4(C)C(CC[C@]5(C)C4CC=C4[C@@H]6CC(C)(C)CC[C@]6(C(=O)O[C@@H]6OC[C@H](O)[C@H](O)[C@H]6O[C@@H]6O[C@@H](C)[C@H](O[C@@H]7O[C@H](CO)[C@@H](O)[C@H](O)[C@H]7O)[C@H](O)[C@H]6O)[C@H](O)C[C@]45C)C3(C)C)O[C@H](CO)[C@@H](O[C@@H]3OC[C@@H](O)[C@H](O)[C@H]3O)[C@@H]2O)[C@H](O)[C@H](O)[C@H]1O", "note": "(stereo partly drawn)", "activity change, negative = viability loss": "-6.56% [at 9.23 µM]"}]}]}
